Measured values taken from the supplement of paper PMC4840960.

What was measured:
[1] = test system: E18 rat cortical neuron-glia co-culture; test: fiber score / MBP score (myelination specific beyond OL differentiation) (ratio); higher = more myelination-specific MBP alignment; settings: treatment time: 8 days (DIV5-DIV13)
Procedure, shortened: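 The measure is the ratio of fiber score to MBP score, where fiber score is continuous MBP fiber length per Olig2+ nucleus and MBP score is thresholded MBP area × intensity per Olig2+ nucleus. Primary E18 rat cortical co-cultures received library compounds at 1 or 5 µM in myelination medium from DIV5 to DIV13, then were fixed in 4 % paraformaldehyde and stained for MBP, Olig2 and DAPI before analysis of four 10X fields per well in duplicate wells.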

[2] = test system: E18 rat cortical neuron-glia co-culture; test: myelination (MBP fiber length per Olig2+ nucleus), % of 1 µM DAPT response (DMSO = 0) (% of DAPT); higher = more myelination, active = 50 or more; settings: treatment time: 8 days (DIV5-DIV13)
Procedure, shortened: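 The myelination value was the continuous straight MBP fiber length per Olig2+ nucleus, scaled between 0.1 % DMSO (0) and a 1 µM positive control (100). It was measured in primary E18 rat cortical co-cultures treated with library compounds at 1 or 5 µM in myelination medium from DIV5 through DIV13. Cells were fixed in 4 % paraformaldehyde and stained for MBP, Olig2 and DAPI, and four 10X fields per well were imaged in duplicate wells.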

Structure (SMILES)	fiber score / MBP score ([1]; 1 µM)	fiber score / MBP score ([1]; 5 µM)	myelination ([2]; 1 µM)	myelination ([2]; 5 µM)
CN1C(=O)CN=C(c2ccccc2)c2cc(Cl)ccc21 [Diazepam]	0.832	0.879	-8.32 (inactive)	-9.05 (inactive)
C[C@]12Cc3c[nH]nc3C[C@@H]1CC[C@@H]1[C@@H]2CC[C@@]2(C)[C@H]1CC[C@]2(C)O [Stanozolol]	0.697	–	-13.6 (inactive)	–
NC(=O)OCCCc1ccccc1 [Phenprobamate]	0.695	0.885	-14.2 (inactive)	-11.4 (inactive)
CCCN1C[C@H](CSC)C[C@@H]2c3cccc4[nH]cc(c34)C[C@H]21 [Pergolide]	0.689	0.278	-19.3 (inactive)	-24.9 (inactive)
C[C@]12CCC(=O)C=C1CC[C@@H]1[C@@H]2CC[C@@]2(C)[C@H]1CC[C@]2(C)O [Methyltestosterone]	0.609	0.755	-24.8 (inactive)	-17.2 (inactive)
